Measurements taken from PubChem BioAssay (NCATS).
Records with an inconclusive call do not appear. Active and inactive are the calls of the source. Calls come from the whole dose curve; as a rule, active = well fitted curve in the direction sought with a large enough effect; inconclusive = small, poorly fitted or top-dose-only effect, or another doubt; inactive = no such curve, though single readings can be large; an effect the other way counts as inactive or inconclusive.

Legend:
[1] = biological target: Calcium and integrin-binding protein 1 (Homo sapiens) (UniProt Q99828); experiment: Primary qHTS for Identification of Calcium Integrin Binding Protein 1 (CIB1) Competitor (AID 1508620);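 note: GST tagged CIB1 binding a fluorescein labelled alphaIIb integrin peptide tracer; top concentration of the series differs between compounds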
How it was run: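 Fluorescence polarization competition: CIB1-GST (1 uM final) preincubated with compound 15 min at room temperature, then FITC-labeled alphaIIb peptide (100 nM final) added for another 15 min. Polarization read at Ex 480/Em 540.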

[2] = Primary qHTS for inhibitors of nuclear receptor binding SET domain protein 2 (NSD2) in an isogenic RCH-ACV NSD2 p.E1099K mutant (9B) (AID 1645876); note: nearly all actives have a fitted effect of over 70% in size
[3] = Primary qHTS for inhibitors of nuclear receptor binding SET domain protein 2 (NSD2) in an RCH-ACV wild type WT cells (2C) (AID 1645877); note: nearly all actives have a fitted effect of over 70% in size
% is set by controls: 0 for no effect and ±100 for the full control effect.

Sequence of Calcium and integrin-binding protein 1 (Homo sapiens) (Q99828 whole entry, looked up): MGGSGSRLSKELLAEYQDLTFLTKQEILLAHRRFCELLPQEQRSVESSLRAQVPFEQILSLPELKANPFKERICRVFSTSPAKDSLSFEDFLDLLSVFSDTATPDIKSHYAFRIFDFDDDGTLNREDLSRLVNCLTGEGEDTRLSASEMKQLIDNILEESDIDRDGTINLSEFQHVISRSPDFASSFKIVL

CC1(C)CC[C@]2(C(=O)O[C@@H]3O[C@H](CO)[C@@H](O)[C@H](O)[C@H]3O)CC[C@]3(C)C(=CCC4[C@@]5(C)CC[C@H](O[C@@H]6O[C@H](C(=O)O)[C@@H](O[C@@H]7O[C@H](CO)[C@@H](O)[C@H](O)[C@H]7O)[C@H](O)[C@H]6O[C@@H]6O[C@H](CO)[C@@H](O)[C@H](O)[C@H]6O)C(C)(C)C5CC[C@]43C)C2C1 (some centres not stated)
inactive: Potency [1] | activity change, negative = viability loss [2] 4.56% [at 9.23 µM] | activity change, negative = cell killing [3] 4.58% [at 9.23 µM]

C=C(C)[C@@H]1CC[C@]2(C)CC[C@]3(C)C(CCC4[C@@]5(C)CC[C@H](O)C(C)(C)C5CC[C@]43C)C12 (some centres not stated)
inactive: Potency [1] | Potency [2] | Potency [3]

C/C(=C\CCC(C)C1CC(O)C2(C)C3CCC4C(C)(C)C(OC5OCC(O)C(O)C5O)CCC45CC35CC(O)C12C)C(=O)O (configuration not stated)
inactive: Potency [1] | Potency [2] | Potency [3]

C[C@@H]1O[C@@H](O[C@@H]2[C@@H](O)[C@H](O[C@@H]3[C@@H](O)[C@@H](O)[C@H](O[C@H]4[C@H](OC(=O)[C@]56CCC(C)(C)C[C@H]5C5=CCC7[C@@]8(C)C[C@H](O)[C@H](O[C@@H]9O[C@H](C(=O)O)[C@@H](O)[C@H](O)[C@H]9O)[C@@](C)(CO)C8[C@H](O)C[C@@]7(C)[C@]5(C)C[C@H]6O)O[C@@H](CO)[C@@H]4O)O[C@H]3C)OC[C@H]2O)[C@H](O)[C@H](O)[C@H]1O (some centres not stated)
inactive: activity change, negative = inhibition [1] 0.349% [at 12.4 µM] | activity change, negative = viability loss [2] -3.74% [at 9.23 µM] | activity change, negative = cell killing [3] -10.6% [at 9.23 µM]
